Measured values taken from PubChem BioAssay (EPA / NIEHS).
Active and inactive are the calls of the source. How the source made its calls: active means hit-call score of the fitted dose curve at least 0.9, where 1 is the maximum; inactive means score below 0.9.

Tests used:
Settings in all cases: mRNA level, 48 h; actives raise or lower the signal
[1] = read-out: Cyclin D1 (CCND1), CCND1 (gene 595); experiment: LTEA_HepaRG_CCND1: Life Technologies and Expression Analysis (LTEA) Assay for Cyclin D1 (CCND1) using HepaRG (AID 2283451);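 on AC50: TaqMan qRT-PCR transcript level normalised to ACTB GAPDH and POLR2A housekeeping genes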
How it was run: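 Human liver HepaRG line; 48 h dosing, 8 conc. ≤100 uM, 0.5% DMSO; TaqMan qRT-PCR mRNA, 3 housekeeping genes; bidirectional curve fit vs DMSO.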

[2] = read-out: catalase (CAT), CAT (gene 847); experiment: LTEA_HepaRG_CAT: Life Technologies and Expression Analysis (LTEA) Assay for catalase (CAT) using HepaRG (AID 2283452)
How it was run: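 Expression of CAT was quantified by TaqMan qRT-PCR with ACTB/GAPDH/POLR2A normalization after 48 h chemical exposure of HepaRG. Eight-point half-log series, top 100 uM, in 0.5% DMSO; gain or loss fitted against vehicle.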

[3] = read-out: flavin-containing dimethylaniline monooxygenases 3 (FMO3), FMO3 (gene 2328); experiment: LTEA_HepaRG_FMO3: Life Technologies and Expression Analysis (LTEA) Assay for flavin-containing dimethylaniline monooxygenases 3 (FMO3) using HepaRG (AID 2283453)
How it was run: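 Differentiated HepaRG cells in serum-free induction medium, exposed 48 h in duplicate to 8 half-log concentrations up to 100 uM in 0.5% DMSO. FMO3 mRNA by qRT-PCR, normalized to ACTB, GAPDH, POLR2A; bidirectional fit vs DMSO.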

[4] = read-out: Cytochrome P450 (CYP1A1), CYP1A1 (gene 1543); experiment: LTEA_HepaRG_CYP1A1: Life Technologies and Expression Analysis (LTEA) Assay for Cytochrome P450 (CYP1A1) using HepaRG (AID 2283454)
How it was run: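 Induction of CYP1A1 mRNA in a human hepatic cell line was measured 48 h after dosing, with 1 mM phenobarbital as induction positive control and 0.5% DMSO vehicle as baseline for bidirectional curve fitting.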

[5] = read-out: CFLAR gene, CFLAR (gene 8837); experiment: LTEA_HepaRG_CFLAR: Life Technologies and Expression Analysis (LTEA) Assay for CFLAR gene using HepaRG (AID 2283455)
How it was run: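 HepaRG, 48 h exposure, 8-pt conc-response (100 uM top, half-log), 0.5% DMSO vehicle, duplicates. CFLAR expression by qRT-PCR; ACTB/GAPDH/POLR2A normalization; gain or loss fit vs DMSO baseline.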

[6] = read-out: growth arrest and DNA damage 45 (GADD45A), GADD45A (gene 1647); experiment: LTEA_HepaRG_GADD45A: Life Technologies and Expression Analysis (LTEA) Assay for growth arrest and DNA damage 45 (GADD45A) using HepaRG (AID 2283458)
How it was run: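 Differentiated HepaRG cells exposed 48 h in serum-free induction medium to 8 concentrations, top 100 uM in half-log steps, 0.5% DMSO. GADD45A mRNA quantified by qRT-PCR, normalized to ACTB, GAPDH and POLR2A; bidirectional fit versus DMSO.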

[7] = read-out: Forkhead box O3 (FOXO3), FOXO3 (gene 2309); experiment: LTEA_HepaRG_FOXO3: Life Technologies and Expression Analysis (LTEA) Assay for Forkhead box O3 (FOXO3) using HepaRG (AID 2283459)
How it was run: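 HepaRG, 48 h post-dose; 8 conc., half-log from 100 uM, 0.5% DMSO, duplicates; serum-free induction medium. Readout: FOXO3 mRNA, TaqMan qRT-PCR, housekeeping-normalized. Bidirectional curve fit vs DMSO baseline.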

[8] = read-out: ABC Transporter (ABCB1), ABCB1 (gene 5243); experiment: LTEA_HepaRG_ABCB1: Life Technologies and Expression Analysis (LTEA) Assay for ABC Transporter (ABCB1) using HepaRG (AID 2283460)
How it was run: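 Expression of ABCB1 was quantified by qRT-PCR against three housekeeping genes after human HepaRG cultures received test chemicals for 48 hours. Concentrations spanned eight half-log steps topping at 100 uM in 0.5% DMSO; gain or loss of signal was fitted relative to vehicle.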

[9] = read-out: ABC Transporter (ABCC3), ABCC3 (gene 8714); experiment: LTEA_HepaRG_ABCC3: Life Technologies and Expression Analysis (LTEA) Assay for ABC Transporter (ABCC3) using HepaRG (AID 2283462)
How it was run: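 Differentiated HepaRG liver cells receive test chemicals at eight concentrations (max 100 uM) for 48 h. Expression of ABCC3 is quantified by qRT-PCR against ACTB, GAPDH and POLR2A, and activity is fitted in both directions against the DMSO control.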

[10] = read-out: ABC Transporter (ABCB11), ABCB11 (gene 8647); experiment: LTEA_HepaRG_ABCB11: Life Technologies and Expression Analysis (LTEA) Assay for ABC Transporter (ABCB11) using HepaRG (AID 2283463)
How it was run: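 ABCB11 transcript levels are read by Fluidigm TaqMan qRT-PCR after 48 h chemical treatment of human HepaRG cells. Concentrations span 100 uM downward in half-log steps with 0.5% DMSO; gain or loss is fitted against DMSO controls.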

[11] = read-out: ABC Transporter (ABCC2), ABCC2 (gene 1244); experiment: LTEA_HepaRG_ABCC2: Life Technologies and Expression Analysis (LTEA) Assay for ABC Transporter (ABCC2) using HepaRG (AID 2283464)
How it was run: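 Gene expression of ABCC2 was determined by qRT-PCR in HepaRG cells exposed 48 h to chemicals (highest 100 uM, half-log dilutions). Activity was fitted in both directions relative to 0.5% DMSO vehicle.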

[12] = read-out: Broad substrate specificity ATP-binding cassette transporter ABCG2 (Homo sapiens) (UniProt Q9UNQ0); experiment: LTEA_HepaRG_ABCG2: Life Technologies and Expression Analysis (LTEA) Assay for ABC Transporter (ABCG2) using HepaRG (AID 2283465)
How it was run: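 Read-out is ABCG2 mRNA induction or loss quantified by qRT-PCR after 48 h chemical treatment of human HepaRG cells, normalized to three housekeeping genes. Concentrations reached 100 uM top in half-log steps; fitting was bidirectional against 0.5% DMSO.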

[13] = read-out: Peroxisomal acyl-coenzyme A oxidase 1 (ACOX1) gene, ACOX1 (gene 51); experiment: LTEA_HepaRG_ACOX1: Life Technologies and Expression Analysis (LTEA) Assay for Peroxisomal acyl-coenzyme A oxidase 1 (ACOX1) gene using HepaRG (AID 2283467)
How it was run: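 Measured by qRT-PCR against three housekeeping genes: ACOX1 transcript change in human HepaRG cells after 48 h dosing. Concentrations ran up to 100 uM in half-log steps. Curves were fitted bidirectionally relative to 0.5% DMSO.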

[14] = read-out: Alkaline Phosphatase, Placental (ALPP) gene, ALPP (gene 250); experiment: LTEA_HepaRG_ALPP: Life Technologies and Expression Analysis (LTEA) Assay for Alkaline Phosphatase, Placental (ALPP) gene using HepaRG (AID 2283468)
How it was run: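 Expression of ALPP was quantified by qRT-PCR against three housekeeping genes in human HepaRG cultures treated for 48 h with an eight-point concentration series up to 100 uM. Activity in either direction was fitted relative to 0.5% DMSO.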

[15] = read-out: Bcl-2 (BAD) gene, BAD (gene 572); experiment: LTEA_HepaRG_BAD: Life Technologies and Expression Analysis (LTEA) Assay for Bcl-2 (BAD) gene using HepaRG (AID 2283469)
How it was run: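 BAD transcript change, measured by qRT-PCR against three housekeeping genes and fitted in both directions relative to 0.5% DMSO, after 48 h chemical treatment of human HepaRG liver cells at concentrations up to 100 uM.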

[16] = read-out: Bcl-2 (BAX) gene, BAX (gene 581); experiment: LTEA_HepaRG_BAX: Life Technologies and Expression Analysis (LTEA) Assay for Bcl-2 (BAX) gene using HepaRG (AID 2283470)
How it was run: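 Differentiated HepaRG cells exposed 48 h in serum-free induction medium, eight half-log concentrations from 100 uM, in duplicate, 0.5% DMSO vehicle. BAX mRNA by TaqMan qRT-PCR, normalised to ACTB, GAPDH and POLR2A.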

[17] = read-out: ATP-citrate lyase (ACLY), ACLY (gene 47); experiment: LTEA_HepaRG_ACLY: Life Technologies and Expression Analysis (LTEA) Assay for ATP-citrate lyase (ACLY) using HepaRG (AID 2283466)
How it was run: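 HepaRG, 48 h exposure, 8-pt half-log dilutions (top 100 uM), 0.5% DMSO. Readout: ACLY mRNA, TaqMan qRT-PCR, housekeeping-normalized (ACTB/GAPDH/POLR2A). Bidirectional curve fit vs DMSO.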

[18] = read-out: growth arrest and DNA damage 45 (GADD45B), GADD45B (gene 4616); experiment: LTEA_HepaRG_GADD45B: Life Technologies and Expression Analysis (LTEA) Assay for growth arrest and DNA damage 45 (GADD45B) using HepaRG (AID 2283461)
How it was run: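 Values are bidirectional concentration-response fits against 0.5% DMSO controls. Underlying data: qRT-PCR mRNA levels in human HepaRG liver cells treated 48 h in serum-free induction medium, eight concentrations topping at 100 uM.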

Measured: AC50

Broad substrate specificity ATP-binding cassette transporter ABCG2 (Homo sapiens), sequence (Q9UNQ0 whole entry, looked up): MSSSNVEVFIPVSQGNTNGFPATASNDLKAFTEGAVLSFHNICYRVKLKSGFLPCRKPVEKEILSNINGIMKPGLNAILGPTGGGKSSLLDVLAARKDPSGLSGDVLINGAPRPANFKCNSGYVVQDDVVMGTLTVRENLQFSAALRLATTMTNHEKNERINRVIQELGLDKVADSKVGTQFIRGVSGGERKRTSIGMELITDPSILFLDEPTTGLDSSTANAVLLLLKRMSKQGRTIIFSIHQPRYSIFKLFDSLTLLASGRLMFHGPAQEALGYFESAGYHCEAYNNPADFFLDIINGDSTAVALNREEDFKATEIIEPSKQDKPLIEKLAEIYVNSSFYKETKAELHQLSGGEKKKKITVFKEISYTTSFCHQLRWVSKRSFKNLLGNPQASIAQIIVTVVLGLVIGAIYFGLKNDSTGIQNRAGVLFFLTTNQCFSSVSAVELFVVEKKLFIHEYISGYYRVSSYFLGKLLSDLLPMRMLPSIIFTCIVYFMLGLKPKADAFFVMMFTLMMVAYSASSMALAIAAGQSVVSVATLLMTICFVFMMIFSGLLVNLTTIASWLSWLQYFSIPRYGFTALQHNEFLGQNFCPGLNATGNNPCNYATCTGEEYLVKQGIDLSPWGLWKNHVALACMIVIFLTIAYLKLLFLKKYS

CCNc1nc(Cl)nc(NC(C)C)n1
inactive: [1] | [2] | [3] | [5] | [6] | [7] | [9] | [10] | [11] | [12] | [13] | [14] | [15] | [16]
active: [4] 40.5 µM | [8] 21.2 µM

CCCCNC(=O)OCC#CI
inactive: [1] | [2] | [5] | [6] | [7] | [8] | [9] | [13] | [15] | [16]
active: [3] 50 µM | [4] 50 µM | [10] 50 µM | [11] 50 µM | [12] 9.92 µM | [14] 9.92 µM

COP(=S)(OC)Oc1nc(Cl)c(Cl)cc1Cl
active: [4] 80.5 µM | [10] 86.7 µM
inactive: [1] | [2] | [3] | [5] | [6] | [7] | [8] | [9] | [11] | [12] | [13] | [14] | [15] | [16]

CC1COC(Cn2cncn2)(c2ccc(Oc3ccc(Cl)cc3)cc2Cl)O1 (stereo not drawn)
inactive: [5] | [9] | [15]
active: [1] 83.9 µM | [2] 17.4 µM | [3] 22.2 µM | [4] 12.2 µM | [6] 12 µM | [7] 79.2 µM | [8] 81.4 µM | [10] 11.2 µM | [11] 34.4 µM | [12] 12.6 µM | [13] 50 µM | [14] 10.9 µM | [16] 13 µM

C=CCC1=C(C)[C@@H](OC(=O)[C@@H]2[C@@H](C=C(C)C)C2(C)C)CC1=O
inactive: [1] | [2] | [3] | [5] | [6] | [7] | [11] | [12] | [17] | [13] | [15] | [16]
active: [4] 63 µM | [8] 0.086 µM | [9] 74.2 µM | [10] 50 µM | [14] 81.2 µM

CS/C(C)=N/OC(=O)N(C)SN(C)C(=O)O/N=C(\C)SC
inactive: [1] | [2] | [3] | [4] | [5] | [6] | [7] | [8] | [9] | [11] | [12] | [17] | [13] | [14] | [15] | [16]
active: [10] 33.6 µM

Fc1ccc(Oc2ccnc3cc(Cl)cc(Cl)c23)cc1
inactive: [1] | [2] | [5] | [6] | [7] | [8] | [9] | [11] | [13] | [15] | [16]
active: [3] 85.8 µM | [4] 24 µM | [10] 89.8 µM | [12] 50 µM | [14] 50 µM

CN(C)C(=S)SSC(=S)N(C)C
inactive: [1] | [2] | [3] | [4] | [5] | [6] | [7] | [8] | [9] | [10] | [11] | [12] | [13] | [14] | [15] | [16]

CCOP(=S)(OCC)SCn1c(=O)oc2cc(Cl)ccc21
inactive: [1] | [2] | [3] | [5] | [6] | [7] | [8] | [18] | [9] | [10] | [11] | [12] | [13] | [14] | [15] | [16]
active: [4] 53.7 µM

CCOC(=O)C(Cl)Cc1cc(-n2nc(C)n(C(F)F)c2=O)c(F)cc1Cl (stereo not drawn)
active: [4] 61.9 µM | [8] 50 µM
inactive: [1] | [2] | [3] | [5] | [6] | [7] | [18] | [9] | [10] | [11] | [12] | [13] | [14] | [15] | [16]

COC(=O)C=C(C)OP(=O)(OC)OC
inactive: [1] | [2] | [3] | [4] | [5] | [6] | [7] | [8] | [9] | [11] | [12] | [13] | [14] | [15] | [16]
active: [10] 21.4 µM

COC(=O)N(OC)c1ccccc1COc1ccn(-c2ccc(Cl)cc2)n1
inactive: [1] | [5] | [7] | [9] | [11] | [14] | [15]
active: [2] 68.4 µM | [3] 75.7 µM | [4] 13 µM | [6] 60 µM | [8] 11.6 µM | [10] 38.4 µM | [12] 25 µM | [13] 77.8 µM | [16] 66.7 µM

CC(C)C1(C)N=C(c2nc3ccccc3cc2C(=O)O)NC1=O (stereo not drawn)
active: [4] 34.6 µM
inactive: [1] | [2] | [3] | [5] | [6] | [7] | [8] | [9] | [10] | [11] | [12] | [17] | [13] | [14] | [15] | [16]
